# Source: PubChem BioAssay (National Center for Advancing Translational Sciences (NCATS))
# GALK inh = blocks human galactokinase activity | AID 1868 | Purified GALK, Kinase-Glo residual ATP luminescence | hit rate 0.007% among 270,000 | P51570 | Potency, µM (top dose mostly 57.5 µM), for inactives: at the top dose activity change, negative = inhibition, most hits filed as inhibitors; further: potency means the concentration at half of the fitted maximal effect
#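 ATP-depletion format; final 35 uM ATP, 100 uM D-galactose, 5 nM enzyme; pH 8.0 HEPES/Mg2+ buffer; 60 min RT; luminescence read 10 min after detection reagent.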
# RORgamma inh = inhibitors of mouse ROR gamma transcriptional activity; Drosophila S2 Gal4-RORgamma UAS-luciferase reporter, 20 h; Potency, µM (top dose mostly 53.6 µM), inactives show top-dose activity change, negative = inhibition, most hits filed as inhibitors; hit rate 5.4% among 310,000; P51450; further: potency means the concentration at half of the fitted maximal effect; nearly all actives have a fitted effect of over 60% in size
#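 Using a luciferase readout, inhibitors were identified by reduced reporter activity in Drosophila cells coexpressing a copper-inducible Gal4–ROR gamma fusion and UAS-driven Photinus luciferase, incubated 20 hr after 700 uM copper sulfate.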
# Coupling enz = inhibits coupling enzyme system, counter-screen for aldolase hits; hit rate 0.67% among 290,000; AID 2472; coupling enzyme system counterscreen, AmpLite Red fluorescence; activity change, negative = inhibition, % at 58.2 µM, hits read low; in the data active means activity change below about -30%
#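 Final compound at 57.5 uM, incubated 10 min at RT with coupling enzyme reagent (glyceraldehyde-3-phosphate), then 20 min with substrate and AmpLite Red detection. Fluorescence read at 525/598 nm; tests interference with the coupling assay, not aldolase inhibition.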
# TrxR1 inh = rat TrxR1 inhibition | O89049 | recombinant rTrxR1, NADPH fluorescence consumption, selenite substrate | Potency, µM (top dose mostly 114 µM), for the others: at the highest dose activity change, negative = inhibition, actives largely listed as inhibitors | hit rate 1% among 390,000; further: potency means the concentration at half of the fitted maximal effect; nearly all actives have a fitted effect of over 65% in size
# Target sequence (O89049 whole entry, looked up): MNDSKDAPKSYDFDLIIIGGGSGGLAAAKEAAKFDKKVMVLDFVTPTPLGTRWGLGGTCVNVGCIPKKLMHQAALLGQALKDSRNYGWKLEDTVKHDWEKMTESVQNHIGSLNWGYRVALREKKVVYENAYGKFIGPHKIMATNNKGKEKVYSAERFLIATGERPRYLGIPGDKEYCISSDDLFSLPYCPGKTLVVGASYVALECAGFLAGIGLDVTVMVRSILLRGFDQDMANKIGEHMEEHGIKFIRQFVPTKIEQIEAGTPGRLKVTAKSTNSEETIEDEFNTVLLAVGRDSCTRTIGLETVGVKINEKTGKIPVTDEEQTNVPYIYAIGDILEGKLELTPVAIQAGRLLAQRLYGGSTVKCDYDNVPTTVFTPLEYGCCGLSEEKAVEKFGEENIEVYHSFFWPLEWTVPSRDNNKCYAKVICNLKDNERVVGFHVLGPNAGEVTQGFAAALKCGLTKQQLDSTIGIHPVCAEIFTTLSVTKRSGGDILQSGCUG
#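 Rat TrxR1 (90 nM in the dispensed reagent) was pre-reduced with 400 uM NADPH for 5 min at room temperature, then incubated with compound for 15 min. After 400 uM selenite was added, NADPH fluorescence (Ex 340/Em 450 nm) was followed for 8 min.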
# VP16 counter = counter-screen for ROR gamma inhibitors: Gal4-VP16 reporter | Drosophila S2 Gal4-VP16 UAS-luciferase, luminescence, 20 h | Potency, µM (top dose mostly 53.6 µM), for inactives: at the highest dose activity, negative = inhibition, hits mostly inhibitors | hit rate 3.5% among 310,000;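 further: Gal4-VP16 expression switched on by copper sulfate through the metallothionein promoter; potency means the concentration at half of the fitted maximal effect; nearly all actives have a fitted effect of over 50% in size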
# TrxR1 substrate = is turned over as a substrate by rat TrxR1; O89049; purified TrxR1 substrate turnover, NADPH consumption readout; Potency, µM (highest dose often 114 µM), without a hit: top-dose activity change, negative = substrate turnover; hit rate 0.01% among 390,000; further: potency means the concentration at half of the fitted maximal effect; nearly all actives have a fitted effect of over 50% in size
#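 Rat TrxR1, dispensed at 90 nM, was prereduced with 400 uM NADPH (final) for 5 min at ~22 deg C, then incubated with compound 15 min before 400 uM selenite. A first-read NADPH fluorescence drop versus no-compound background flagged substrates.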
# An asterisk follows results filed as active; ? = inconclusive; . = not tested or not shown; [ ] = remark or other dose. Compounds with a hit are over-represented: about 5.9% of the library has one in this group of screens. Unless noted, the call rests on the fitted dose curve; in most records, active means well fitted curve in the direction sought with a large enough effect; inconclusive means small, poorly fitted or top-dose-only effect, or another doubt; inactive means no such curve, though single readings can be large; an effect the other way counts as inactive or inconclusive. On the % scale 0 is the no-effect control and ±100 the full control effect.
SMILES,GALK inh,RORgamma inh,Coupling enz,TrxR1 inh,VP16 counter,TrxR1 substrate
CCCCOc1ccc(C(=O)N(Cc2ccco2)Cc2ccco2)cc1,.,.,.,-14%,.,-11%
COc1ccccc1CNC(=O)CCNS(=O)(=O)c1ccc2c(c1)oc(=O)n2C,-3%,-15%,.,12%,1%,4%
Cc1cc(Sc2ncnc(N)c2[N+](=O)[O-])ncn1,1%,3.5µM*,5,?,4.5µM*,9%[57.1 µM]
Cc1ccc(NC(=O)CCC(=O)N/N=C/c2ccccc2O)cc1,9%,4µM*,1,14%,11µM*,8%
CCCOc1ccc2cc(-c3ccccn3)c(=O)oc2c1,9%,7.1µM*,-1,372%,5µM*,620%
Cc1ccc2oc(C(=O)Nc3sc4c(c3C(=O)NCC3CCCO3)CCC4)cc(=O)c2c1 (configuration not stated),.,.,.,16%,.,-1%
Cn1c(SCC(=O)NC2CC2)nnc1C(F)(F)F,1%,-21%,2,17%,16%,12%
Cc1cc2n(n1)SC(Nc1ccc(F)cc1)N2 (configuration not stated),0%,?,-1,?,?,0%
CC(=O)/C(N=Nc1cc(C)ccc1O)=C(\C)O,0%,3.2µM*,-9,17%[57.1 µM],-3%,-9%[57.1 µM]
Nc1ccc(S(=O)(=O)NCc2ccccn2)cc1,0%,0%,4,12%,6%,3%
CCc1ccc(-c2cc(C(=O)Nn3cnnc3)c3ccccc3n2)cc1,4%,0.89µM*,0,3%,0.63µM*,2%
CCOC(=O)N1CCN(c2nc(N(c3ccccc3)c3ccccc3)nc(-n3ccnc3)n2)CC1,-1%,8%,2,.,0%,.
COc1ccc(N2C(=O)CC(Sc3nc(C)c4c(n3)CCCC4)C2=O)cc1 (configuration not stated),0%,4%,1,-5%,-2%,-3%
CC(C)C[C@H](NC(=O)c1nc[nH]c1C(=O)NCC(=O)OC(C)(C)C)C(=O)OC(C)(C)C,3%,7.1µM*,-1,-30%,?,-18%
CCOc1ccc(C(=O)CC(NCc2cccs2)C(=O)O)cc1 (configuration not stated),1%,4.5µM*,4,?,13µM*,-6%[57.1 µM]
Cc1ccc(S(=O)(=O)N(C)C)cc1NC(=S)NC(=O)C12CC3CC(CC(C3)C1)C2,1%,7.1µM*,-4,?,7.1µM*,-8%
Cc1ccc(SCCNC(=S)Nc2cc(C)ccc2C)cc1,2%,6.3µM*,0,9%,7.9µM*,9%
COC(=O)c1ccc(NC(=O)C(=O)N2CCN(C(=S)Nc3cccc(C)c3C)CC2)cc1,1%,-10%,0,-19%,-9%,-14%
O=C1C(=O)N(Cc2cccnc2)C(c2ccccn2)/C1=C(/O)c1ccccc1 (configuration not stated),3%,0.45µM*,1,-16%,-3%,-15%
CCc1ccc(Nc2n[n+](-c3ccccc3)c(-c3c(Cl)cccc3Cl)s2)cc1,.,11µM*,-8,-3%,?,-9%
CCn1cc(CCCC(=O)NCc2ccc(OC)cc2)c2ccccc21,4%,-2%,4,30%,-1%,29%
O=C(Nc1nnc(SCC(=O)N2CCCCC2)s1)c1ccccc1F,-1%,36%,-2,-2%,-21%,-7%
O=C(Oc1cncc(Cl)c1)c1ccco1,1%,?,0,?,-5%,5%
CCOCCCNC(=O)c1ccc(Cn2c(=S)[nH]c3c([nH]c4ccc(OC)cc43)c2=O)cc1,0%,-10%,1,13%,2%,2%
COc1ccc(N2C(=O)CC(N3CCN(C(=O)c4ccco4)CC3)C2=O)cc1 (configuration not stated),-2%,-9%,0,-24%,0%,-14%
SMILES,GALK inh,RORgamma inh,Coupling enz,TrxR1 inh,VP16 counter,TrxR1 substrate
COC(=O)c1ccc(NC(=O)c2nc(SCc3ccccc3F)ncc2Cl)cc1,.,.,.,8%[0.0914 µM],.,7%[0.0914 µM]
CCCc1nnc(NC(=S)Nc2ccccc2)s1,1%,0.63µM*,0,-11%[57.1 µM],0.63µM*,-4%[57.1 µM]
Cc1ccc(NC(=S)NC2CCCC2)c(C)c1,1%,7.1µM*,1,-9%,6.3µM*,-1%
CC(c1ccccc1)n1c(-c2ccc(Cl)cc2)n[nH]c1=S (configuration not stated),-4%,5.6µM*,0,-19%,6.3µM*,-2%
Cc1ccc(S(=O)(=O)c2ccc(C)cc2)cc1,2%,28%,-6,-3%[57.1 µM],8%,4%[57.1 µM]
CCOC(=O)c1c(NC(=O)Cc2cccs2)sc(C(=O)N2CCCCC2)c1C,2%,32%,6,1%,-7%,1%
